From PubChem BioAssay
MEKK2wt PB1 HTS: modulators of MEK5 binding to wildtype MEKK2, primary screen, biochemical, multiplex bead flow cytometry, Alexa488-MEK5; Alexa488-MEK5 binding to MEKK2 WT; actives lie on both sides; binding response (% of control), % at 10 µM; 1.1% of 290,000 active; AID 1531, 2009; in the data active = binding response below about 67% or above about 130%
UBC13 inh: UBC13 polyubiquitin chain formation inhibitors, primary screen, biochemical, TR-FRET, uHTS. Ubiquitin-conjugating enzyme E2 N (Homo sapiens), P61088. inhibition, % at 20 µM. 0.47% of 330,000 active; in the data active = inhibition above about 45%, passing the limit was not always enough
Target sequence (P61088 whole entry, looked up): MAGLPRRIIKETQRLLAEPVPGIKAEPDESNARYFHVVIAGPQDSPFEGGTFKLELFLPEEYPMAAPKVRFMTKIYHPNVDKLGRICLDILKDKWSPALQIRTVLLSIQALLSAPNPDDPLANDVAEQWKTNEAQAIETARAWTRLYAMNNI
MEKK3 PB1 HTS: modulators of MEKK3-MEK5 PB1 binding, primary screen, biochemical, wildtype MEKK3, multiplex bead flow cytometry, Alexa488-MEK5. bead-based flow cytometry, Alexa488-MEK5 binding to MEKK3; actives lie on both sides; 0 = blocked by unlabeled MEK5, 100 = vehicle. 1.4% of 290,000 active. AID 1529, 2009. binding response (% of control), % at 10 µM;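 active = binding response more than 3 SD above or below the average of its plate-row segment, actives on both sides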;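 note: Alexa488 bead fluorescence after subtracting the streptavidin-only scavenger bead signal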
MEKK2 mut-MEK5: MEK5 binding signal on mutant MEKK2 PB1, primary screen, biochemical, multiplex bead flow cytometry, Alexa488-MEK5. Alexa488-MEK5 binding to MEKK2 mutant. percent response, % at 10 µM. 0.35% of 290,000 active; in the data active = percent response above about 24%, passing the limit was not always enough
MEKK2wt confirm: modulators of MEK5 binding to wildtype MEKK2, confirmation, biochemical, single concentration, multiplex bead flow cytometry. 2.4% of 5,900 active. binding response (% of control), % at 10 µM. Alexa488-MEK5 binding to MEKK2 WT; actives lie on both sides. shares compounds with MEKK3 PB1 HTS; in the data active = binding response below about 16% or above about 210%; inactive = in between
MEKK2mut-MEK5: mutant MEKK2 PB1-MEK5 binding signal retest – biochemical, single concentration, multiplex bead flow cytometry, confirmation. Alexa488-MEK5 binding to MEKK2 mutant. shares compounds with MEKK3 PB1 HTS. 2% of 5,900 active. percent response, % at 10 µM. AID 1893, 2009; in the data active = percent response mostly above about 71%, no sharp cut-off; inactive = mostly below about 38%;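 note: higher means compound restores mutant binding toward wildtype level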
MEKK3 confirm: MEKK3 wild-type PB1 binding to MEK5, inhibitors, confirmation, biochemical, bead multiplex flow cytometry, single concentration, wildtype | shares compounds with MEKK3 PB1 HTS | Alexa488-MEK5 binding to MEKK3; hits give low values | binding response (% of control), % at 10 µM | 1.8% of 5,900 active;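 active = binding response below 72% of control, or above a set upper limit, though filed actives all read lower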;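 note: lower values mean stronger disruption of MEK5 binding to MEKK3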
Of the large screens only hits and unclear results are named; the others gave an inactive call (follow-up assays come after a bar, where shown); [ ] = dose if it differs, or a comment. The list is not random: actives were taken first. Their share in the collection is about 2.3%.

COC(=O)c1ccc(Nc2ccc3nonc3c2[N+](=O)[O-])cc1	none
CC(C)c1ccc(CNc2c([N+](=O)[O-])c(=O)oc3ccccc23)cc1	none (no result: MEKK2wt PB1 HTS, MEKK3 PB1 HTS, MEKK2 mut-MEK5)
O=C(NCCCN1CCN(c2cccc(Cl)c2)CC1)c1cccc(N2CCCC2=O)c1	MEKK2 mut-MEK5 27.0 | MEKK2wt confirm inactive | MEKK2mut-MEK5 inactive | MEKK3 confirm inactive
CCN(C(=O)c1ccco1)c1nnc(-c2ccc(OC)cc2)s1	MEKK3 PB1 HTS 66.0[inhibitor] | MEKK2wt confirm inactive | MEKK2mut-MEK5 inactive | MEKK3 confirm inactive
COC(=O)c1c(C)oc(C)c1S(=O)(=O)Nc1ccccc1	MEKK3 PB1 HTS 132 | MEKK2wt confirm inactive | MEKK2mut-MEK5 inactive | MEKK3 confirm inactive
CCOP(=O)(OCC)C(NC(=O)C(F)(F)F)c1ccccc1 (configuration not stated)	MEKK3 PB1 HTS 137 | MEKK2wt confirm inactive | MEKK2mut-MEK5 inactive | MEKK3 confirm inactive
CC(C)NC(=S)N1CCN(S(=O)(=O)c2cccc(C(F)(F)F)c2)CC1	none
CCOC(=O)c1nnn(-c2nonc2N)c1CSc1nnc(N)s1	none
N#CC1(NC(=O)COc2ccc(C(N)=O)cc2)CCCC1	none (no result: MEKK2wt PB1 HTS, MEKK3 PB1 HTS, MEKK2 mut-MEK5)
CCOC(=O)c1c(CSc2ccccc2)n(C)c2cc(Br)c(OCC(O)CNC(CO)(CO)CO)cc12 (configuration not stated)	MEKK3 PB1 HTS 69[inhibitor] (no result: UBC13 inh) | MEKK2wt confirm inactive | MEKK2mut-MEK5 inactive | MEKK3 confirm inactive
CCN(CC)CCN(C(=O)c1ccc([N+](=O)[O-])cc1)c1nc2c(OC)cccc2s1	none
CCN1CCCC1CNC(=O)c1cc2c(-c3cccc(OC)c3)nn(C)c2s1 (configuration not stated)	none
Cc1ccc(Cn2cccc2C2=NC(C)CO2)cc1 (configuration not stated)	MEKK3 PB1 HTS 125 | MEKK2wt confirm inactive | MEKK2mut-MEK5 inactive | MEKK3 confirm inactive
COc1ccc(-c2ccc3oc(-c4ccsc4)cc(=O)c3c2)cn1	none (no result: MEKK2wt PB1 HTS, MEKK3 PB1 HTS, MEKK2 mut-MEK5)
CCOC(=O)/C(=C\c1ccccc1)NC(=O)c1ccccc1	none
CC1CC(C)CN(CC(O)COc2ccc3c(c2)CCC3)C1 (configuration not stated)	MEKK3 PB1 HTS 152 | MEKK2wt confirm inactive | MEKK2mut-MEK5 inactive | MEKK3 confirm inactive
O=C(CN1CCCc2ccccc21)Nc1cccc(S(=O)(=O)N2CCOCC2)c1	none (no result: MEKK2wt PB1 HTS, MEKK3 PB1 HTS, MEKK2 mut-MEK5)
COc1ccc2c3c([nH]c2c1)C(C)N(CCC(=O)NN)CC3 (configuration not stated)	MEKK2wt PB1 HTS 140 | MEKK2wt confirm inactive | MEKK2mut-MEK5 inactive | MEKK3 confirm inactive
NC(=O)c1c(NC(=O)Cn2cc([N+](=O)[O-])cn2)sc2c1CCCC2	MEKK2 mut-MEK5 270 (no result: MEKK2wt PB1 HTS) | MEKK2wt confirm inactive | MEKK2mut-MEK5 inactive | MEKK3 confirm inactive
COc1cc2cc(CN(Cc3cccs3)C(=S)Nc3ccccc3)c(=O)[nH]c2cc1OC	none
Cn1c(=O)n(CCc2ccccc2)c(=O)c2c1ncn2Cc1ccccc1	none
COC(=O)c1[nH]c(C)c(/C(O)=C2\C(=O)C(=O)N(CCN3CCOCC3)C2c2ccco2)c1C (configuration not stated)	none
CCc1ccc(-c2nc(CN3CCC(C(=O)NCc4ccc(F)cc4)CC3)c(C)o2)cc1	MEKK2wt PB1 HTS 145.0 | MEKK2wt confirm inactive | MEKK2mut-MEK5 inactive | MEKK3 confirm inactive
CC1(C)CC(=O)C(C(O)c2cccc([N+](=O)[O-])c2)C(C)(C)N1 (configuration not stated)	MEKK2 mut-MEK5 25 | MEKK2wt confirm inactive | MEKK2mut-MEK5 inactive | MEKK3 confirm inactive
Cc1cc(Br)ccc1NC(=O)CCSc1ccccc1	none
Cc1ccc(S(=O)(=O)N2[C@@H](c3ccc(Cl)cc3)C(C(=O)O)=CC[C@H]2c2cccs2)cc1	none (no result: MEKK2wt PB1 HTS, MEKK3 PB1 HTS, MEKK2 mut-MEK5)
